# Compounds with a hit are over-represented: about 1.5% of the library has one in this group of screens.
# RAD52 anneal inh = blocks human RAD52 DNA annealing. inhibition, % at 18.7 µM. recombinant RAD52 DNA annealing, FRET fluorescence. P43351. 0.46% of 360,000 active;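 active = every replicate showing at least 50% inhibition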
# N-glyco inh = N-linked glycosylation inhibition. D54 ERlucT glycosylation luciferase reporter, 24 h; percent of 100 nM tunicamycin response. reporter increase, % at 12.5 µM. 0.23% of 360,000 active. AID 588692;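 active = mean luciferase reporter signal, scaled so untreated is 0 and the glycosylation-blocking control 100, at or above a set limit in every replicate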;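 also: luciferase carries N-glycosylation sites so blocking glycosylation raises the light; 0% = median of neutral control wells and 100% = median of 100 nM tunicamycin wells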
# RAD54 inh = blocks human RAD54 Holliday junction branch migration. Q92698. inhibition, % at 10.4 µM. FAM/BHQ fluorescence. 0.14% of 360,000 active;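 active = mean normalized replicate activity at least 40 and at least half of replicates scoring 40 or more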;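 also: 0% = median of neutral control wells and 100% = median of positive control wells; inhibitors cause a drop in the FAM fluorescence signal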
# miR122 inh = miR-122 inhibition in Huh7 cells. AID 602342. 0.3% of 340,000 active. activation (reporter increase), % at 12.5 µM. Huh7 miR-122 Renilla luciferase sensor, 48 h; neutral wells = 0, positive control = 100;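 active = mean replicate activation score at least 90 and every replicate individually at or above 90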;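 also: higher luciferase means less miR-122 activity so hits act as miR-122 inhibitors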
# DNA FID counter = counter-screen for HCV NS3 helicase inhibitors: DNA intercalator displacement | DNA fluorescent intercalator displacement, fluorescence | inhibition, % at 7.9 µM | 0.17% of 290,000 active; in the data active = inhibition above about 37%;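 also: 0% = vehicle and 100% = reference compound; higher means more ethidium bromide displaced from hairpin DNA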
# NRP1-CendR mod = alters CendR peptide binding to human NRP-1; inhibition, % at 25 µM; 0.85% of 360,000 active; FAM-RPARPAR peptide binding to NRP-1, fluorescence polarization;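 active = inhibition or corrected inhibition above about 18%, plus a signal ratio from 0.5 to 1.5, limit read from the data, passing the limit was not always enough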
# The depositor's hits bear a star; . = not tested or not shown; [ ] = another dose, or the depositor's remark.
SMILES,RAD52 anneal inh,N-glyco inh,RAD54 inh,miR122 inh,DNA FID counter,NRP1-CendR mod
COc1ccccc1CN1[C@@H]2CN(C(=O)C3CCC3)c3ccccc3[C@@H]2[C@@H]1CO,.,.,-10,0[16.7 µM],.,.
CN(C)c1ccc(C=c2c3cc([N+](=O)[O-])ccc3n3c2cc(-c2ccccc2)[n+]3C)cc1,100*,-8,.,-9,.,4
CC(C)CC#Cc1ccc2c(c1)O[C@@H](CN(C)C(=O)C1CCC1)[C@@H](C)CN([C@H](C)CO)S2(=O)=O,6,.,-10,157*[16.7 µM],.,.
CC(C)CC#Cc1ccc2c(c1)O[C@H](CN(C)C(=O)Nc1ccccc1F)[C@@H](C)CN([C@@H](C)CO)S2(=O)=O,-10,.,-14,107*[16.7 µM],.,.
O=C(C[C@@H]1CC[C@H]2[C@@H](COC[C@@H](O)CN2S(=O)(=O)c2ccccc2)O1)NCc1ccc(-c2ccccc2)cc1,59*,.,-1,-2[16.7 µM],.,.
CCCNC(=O)C[C@H]1CC[C@@H]2[C@@H](COc3ccc(NC(=O)NCCC)cc3C(=O)N2C)O1,-5,.,.,.,.,.
O=C(CN1CCOCC1)NCC[C@H]1CC[C@@H](NC(=O)Nc2ccc(C(F)(F)F)cc2)[C@H](CO)O1,-10,.,-6,-8[16.7 µM],.,.
COC(=O)c1cc2c(n1S(=O)(=O)c1ccc(C)cc1)C(=O)C(=O)c1[nH]cc(C(=O)OCc3ccccc3)c1-2,.,-21,.,-11,.,27*
Cc1ccccc1CSCC(=O)NC(=O)NCc1ccco1,-23,4,7,0,-8,-10
CCN1CCCC1CNC(=O)c1ccc2c(c1)NC(=O)/C(=C\c1ccccc1Cl)S2 (configuration not stated),-45,-5,11,-5,.,-3
COc1ccccc1C(=O)Oc1cc(C)[nH]c(=O)c1[N+](=O)[O-],-10,3,.,.,-1,14
O=C(NCC[C@H]1CC[C@H](NS(=O)(=O)c2ccc(Cl)cc2)[C@H](CO)O1)c1ccc2c(c1)OCO2,7,.,0,.,.,.
C=CCN1C(=O)/C(=C2/Sc3ccc(OC)cc3N2C)SC1=NCc1ccccc1,-23,2,3,-9,0,-18
COc1ccc(S(=O)(=O)N(C)C[C@H]2Oc3ccc(NC(=O)Nc4ccccc4)cc3C(=O)N([C@@H](C)CO)C[C@H]2C)cc1,15,.,-1,34[16.7 µM],.,.
O=C(c1ccccc1F)N1CCN(C(=O)C(c2ccccc2)c2ccccc2)CC1,-10,-2,4,-2,-38,22*
COC(=O)c1ccccc1Sc1c(/C=N/OC(=O)c2ccccc2)c(C(F)(F)F)nn1C,.,1,.,-5,1,-6
CC=Cc1ccc2n(c1=O)C[C@H]1[C@H](CO)[C@@H](C(=O)NCc3ccc4c(c3)OCO4)[C@@H]2N1C(=O)C1CC1 (mixture of isomers),58*,.,9,41[16.7 µM],.,.
CC1(OC(=O)c2ccc(Cl)nc2)C(=O)C=C2C=C3CCCN3C=C2C1=O (configuration not stated),-14,2,-7,-3,.,51*
Cc1ccc(NC(=S)NCc2ccc(F)cc2)cc1,8,0,-10,106*,.,4
Oc1cc(NCCN2CCOCC2)cc2cccnc12,48,21,-12,1,.,29*
COc1ccc(/C=C2\SC(=S)N(CC(=O)OCC(=O)Nc3ccc([N+](=O)[O-])cc3OC)C2=O)cc1,-16,2,.,.,-2,-1
OCCNc1nc(-c2ccccc2)nc2ccccc12,-19,3,.,.,-5,6
CCCN1CCC(=O)N([C@H](CSc2ccc(Br)cc2)c2ccccc2)CC1,-22,-8,11,-1,.,24*
CCn1nc2cc(C(=O)NCc3cc(C(F)(F)F)cc(C(F)(F)F)c3)ccc2c1OC,-34,1,-5,-7,-18,6
CO[C@H]1CN(C)C(=O)c2ccc(NS(=O)(=O)c3ccccc3F)cc2OC[C@@H](C)NC[C@H]1C,-9,.,2,.,.,.
Cc1ccccc1NC(=S)NCCSc1ccc(Cl)cc1,-3,-3,-11,16,49*,6
C=C1CCN([C@@H](CC(C)C)C(=O)NCCC(C)C)S(=O)(=O)c2ccccc21,-12,-1,-8,-1,.,24*

# Source: PubChem
